From PubChem BioAssay
PP5 primary – inhibitors of human protein phosphatase 5 (PP5) | inhibition, % at 6.7 µM | P53041 | purified PP5c, OMFP substrate fluorescence | 0.18% of 320,000 active;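 active = inhibition above the campaign's mean inhibition across all tested compounds plus 3 SD, cut at about 9.5% in these data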;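 note: 0% = DMSO only and 100% = 100 µM cantharidin control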
Target sequence (P53041 whole entry, looked up): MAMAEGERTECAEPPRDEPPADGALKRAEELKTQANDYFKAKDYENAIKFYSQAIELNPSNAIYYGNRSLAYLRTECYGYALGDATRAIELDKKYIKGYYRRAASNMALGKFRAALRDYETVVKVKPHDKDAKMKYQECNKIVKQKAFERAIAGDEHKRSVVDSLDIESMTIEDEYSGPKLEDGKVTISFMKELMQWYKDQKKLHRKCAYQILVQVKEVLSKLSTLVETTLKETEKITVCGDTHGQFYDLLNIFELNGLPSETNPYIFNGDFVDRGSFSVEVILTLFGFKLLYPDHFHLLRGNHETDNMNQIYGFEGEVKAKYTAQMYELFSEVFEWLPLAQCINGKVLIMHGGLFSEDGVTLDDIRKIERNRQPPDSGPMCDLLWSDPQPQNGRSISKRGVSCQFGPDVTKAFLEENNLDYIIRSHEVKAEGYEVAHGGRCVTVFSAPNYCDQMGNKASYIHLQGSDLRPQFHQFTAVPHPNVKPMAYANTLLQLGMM
pPAFAH inh – inhibitors of human plasma PAF acetylhydrolase (pPAFAH). inhibition, % at 3.39 µM. AID 463082. Q13093. 1.5% of 330,000 active. recombinant pPAFAH, FP-rhodamine probe fluorescence polarization;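 active = inhibition above the mean inhibition across the screen plus 3 SD, cut at about 25% in these data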;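 note: inhibitors block binding of the rhodamine activity-based probe so polarization drops; 0% = enzyme with DMSO and 100% = wells lacking pPAFAH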
PAFAH1B2 inh – inhibitors of human PAFAH1B2; P68402; recombinant PAFAH1B2, FP-rhodamine activity probe, fluorescence polarization; inhibition, % at 3.39 µM; 1.2% of 340,000 active; AID 492953;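 active = inhibition above the mean of all tested compounds plus 3 SD, cut at about 24% in these data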;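 note: 0% = enzyme with DMSO and 100% = wells lacking PAFAH1B2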
PAFAH1B3 FP inh – inhibitors of human PAFAH1B3; Q15102; recombinant PAFAH1B3, FP-rhodamine probe, fluorescence polarization; inhibition, % at 3.39 µM; 0.28% of 340,000 active; AID 492972;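 active = inhibition above the screen-wide average of all tested compounds plus 3 SD, cut at about 25% in these data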;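 note: 0% = enzyme with DMSO only and 100% = wells lacking PAFAH1B3 protein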
CTSL1 counter – counter-screen for PFM18AAP inhibitors: inhibitors of F. hepatica cathepsin L1; recombinant F. hepatica cathepsin L1, Z-Leu-Arg-MCA fluorescence; inhibition, % at 5.96 µM; 0.49% of 300,000 active;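 active = inhibition above the mean of all tested compounds plus 3 SD, set per screening campaign, cut at about 17% in these data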;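 note: 0% = plate median of test compound wells and 100% = 1 µM Z-Phe-Ala-diazomethylketone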
PAFAH2 FP inh – PAFAH2 (human) inhibition; Q99487; inhibition, % at 3.39 µM; recombinant PAFAH2, FP-rhodamine activity probe, fluorescence polarization; 0.99% of 340,000 active;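 active = inhibition above the mean over all tested compounds plus 3 SD, cut at about 30% in these data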;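 note: inhibitors block probe labeling of enzyme so polarization drops; 0% = enzyme with DMSO and 100% = wells lacking PAFAH2 protein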
Starred values were filed as active, the others as inactive; x = not tested or not shown; ! = not active in a repeat. An excerpt weighted towards active compounds, which were near 3% of everything screened.

SMILES	PP5 primary	pPAFAH inh	PAFAH1B2 inh	PAFAH1B3 FP inh	CTSL1 counter	PAFAH2 FP inh
Cc1ccc(NS(=O)(=O)c2cc(C(=O)OCC(=O)NCC3CCCO3)ccc2C)cc1 (configuration not stated)	2	34*	4	1	-2	12
Cc1cc(C(=O)COC(=O)CCc2nc3ccccc3c(=O)[nH]2)c(C)n1CC1CCCO1 (configuration not stated)	0	-6	x	x	-2	x
Cc1cc(Nc2ccc(O)cc2)ccc1N	0	24	x	x	x	x
COc1ccc(S(=O)(=O)Nc2ccc(Nc3ccccc3)cc2)cc1	7	27*	x	x	-6	x
N#Cc1ccc(NC(=O)COC(=O)CNC(=O)C2CCCCC2)cc1	-2	0	-4	6	31*	-5
O=c1[nH]c(N2CCOCC2)cc2ccccc12	-3	-1	4	8	56*	0
CC(=O)c1ccc(NC(=O)C(=O)c2cn(CC(=O)N3CCCCC3)c3ccccc23)cc1	-2	0	-4	-6	4	-5
COc1ccc(N)c2c1C(=O)c1ccccc1C2=O	2	17	13	13	1	27
O=C(CSc1nnc(-c2ccco2)o1)c1ccccc1	1	9	4	-4	3	11
CCCCN(C)C(=O)C1CCCN(S(=O)(=O)c2ccc3c(c2)CC(C)N3C(=O)C2CC2)C1 (configuration not stated)	2	3	2	3	2	0
Cc1ccc(S(=O)(=O)NCCC(=O)Nc2ccc(Cl)c(Cl)c2)cc1	4	1	29*	-4	2	6
COc1ccc(/C=N/Nc2nncc3ccccc23)cc1	2	1	0	-1	52*	2
C/C(=N\OC(=O)c1ccc(OC(C)C)cc1)c1ccc(C)c(C)c1	3	28*	0	4	5	23
Cc1ccc(NS(=O)(=O)c2ccc(OCC(=O)NCc3cccnc3)cc2)cc1	1	26*	2	5	-1	-4
CCC1(c2ccc(F)cc2)NC(=O)N(CC(=O)Nc2cccnc2Cl)C1=O (configuration not stated)	-1	-3	6	12	3	-1
Cn1c(CCN2CCN(c3ccccn3)CC2)nc2cc(NS(=O)(=O)c3ccc(Cl)cc3)ccc21	2	14	26*	0	-3	1
Cc1cc(=O)[nH]c(SCc2ccc(Cl)cc2Cl)n1	1	9	29*	-3	-6	22
CC(C)(C)CN1CCC(n2nccc2NC(=O)c2ccccc2Cl)CC1	2	-1	0	2	-3	2
CC(=O)Nc1ccc2c(c1)C(=O)c1cccc(C(=O)O)c1-2	x	x	2	5	x	6
CC(=O)Oc1ccc2c(=O)c(Oc3ccccc3)coc2c1OC(C)=O	1	31*	-1	-1	-3	46*
COc1ccccc1OCCNc1ccc(S(=O)(=O)N2CCCC2)cn1	x	x	6	-1	x	2
CC(C)(C)[C@@H]1COC(=O)[C@H](Cc2ccc(F)cc2)C/C=C\C[C@H](CC(=O)N(CCO)Cc2ccccc2)C(=O)N1	x	3	30*	5	x	3
Cc1ccc(NC(=O)CSc2ccc3nnc(-c4ccccn4)n3n2)cc1	2	0	4	1	-1	5
CC1CCC(NC(=O)c2cccc(S(=O)(=O)N3CCN(C)CC3)c2)CC1 (configuration not stated)	0	4	26*	4	1	5
Cc1ccc(C)n1-c1cccc(C(=O)O)c1	1	63*	x	x	-7	x
SMILES	PP5 primary	pPAFAH inh	PAFAH1B2 inh	PAFAH1B3 FP inh	CTSL1 counter	PAFAH2 FP inh
O=C1CCc2cc(Br)ccc2O1	x	x	5	1	x	9
O=C(NCC1CCCO1)c1cn(Cc2ccccc2)nc1-c1ccc(Cl)cc1 (configuration not stated)	-1	5	-1	14	x	2
CC(=O)NCCc1ccc(S(=O)(=O)NCc2ccc3c(c2)OCO3)cc1	1	6	4	5	-1	1
O=C(/C=C/c1ccc(OC(F)F)cc1)OCC(=O)N1CCc2ccccc21	-1	1	1	4	-6	5
CC(C)=C(C#N)c1nc2ccccc2s1	-1	0	6	5	2	-8
CN(C(=O)c1cccc(COc2ccc(Cl)cc2Cl)c1)c1ccccc1	3	2	27*	-7	1	-1
CC(C)(C)c1ccc(NC(=O)COC(=O)c2ccc(NS(=O)(=O)c3ccc(F)c(F)c3)cc2)cc1	4	31*	-6	-9	6	24
Cc1cc(C)c2c(-n3cccc3)c(C(=O)NNS(=O)(=O)c3ccc(Cl)cc3)sc2n1	3	7	37*	2	9	8
NNC(=O)CCc1nc2ccccc2[nH]1	2	-2	x	x	0	x
CN(C)/C=C1\C=C2C(=O)c3ccccc3N2C1=O	-89	2	28*	29*	4	36*
CCC(C)Sc1ccc(-c2nc3ccc(C)cn3c2NCc2ccccc2)cc1OC (configuration not stated)	7	27*	10	2	0	9
CCOC(=O)Nc1ccc(OC(=O)Oc2ccc(NC(=O)OCC)cc2)cc1	x	x	1	13	x	-4
O=C(CN1C(=O)S/C(=C\c2ccccn2)C1=O)Nc1ccccc1	x	x	-5	-2	x	4
CC(C)(C)OC(=O)NCc1ccc(NC(=O)c2nc[nH]c2C(=O)NCCCNC(=O)c2[nH]cnc2C(=O)Nc2ccc(CNC(=O)OC(C)(C)C)cc2)cc1	x	-16	-54	-91	x	-82
Cc1ccc(OCCOCCN2CCN(C)CC2)c([N+](=O)[O-])c1	4	-5	3	-4	18*	6
Cc1ccccc1Nc1nc(NCc2ccco2)c2ccccc2n1	4	-2	0	-1	-5	6
O=C(O)C1C2CCC(O2)C1C(=O)NCCC1=CCCCC1 (configuration not stated)	69*	2	4	-4	-2	5
COc1cc(/C=N/NC(=O)c2ccc(COc3cc(C)ccc3C(C)C)cc2)cc(OC)c1O	2	7	0	7	-3	-11
N#C/C(=C\c1cc(Br)ccc1F)C(=O)NC1CC1	1	2	-4	12	-3	-5
Cn1c2ccccc2c2cc(/C=N/NC(=O)c3cc(O)cc(O)c3)ccc21	4	30*	25*	16	0	-34
CC(=O)Nc1ccc(NC(=O)C(C)Sc2n[nH]c(=O)n2Cc2ccccc2)cc1 (configuration not stated)	4	-2	4	6	-5	-5
O=C1NCCOC(=O)[C@@H](Cc2ccc(F)cc2)C/C=C\C[C@@H]1CC(=O)N(CCO)Cc1ccccc1	x	4	26*	1	x	-1
O=C(O)CCc1ccc(NCc2cccc(Oc3ccccc3)c2)cc1	1	13	24*	14	-2	0
CC(C)NC(=O)c1ccc(CSCc2ccccc2Cl)o1	1	6	7	4	-1	7
COc1ccc(OC)c(NC(=O)c2cccc(NC(=O)c3ccccc3C(=O)O)c2)c1	-1	4	4	2	-1	-2
